Data: article PMC7819943, “Rice protein-binding microarrays: a tool to detect cis-acting elements near promoter regions in rice”
Over roughly 39,000 sequences, “fluorescence intensity (a.u.)” has its median near 4,300; the highest 2% begin near 39,000. The full list was thinned out, with the highest values kept by preference.

The sequences below were run against T1, OsSMF1 (Oryza sativa, UniProt Q6ZLB0 1-436) (assay: protein-binding microarray (RPBM); PBS, 2% BSA, 51.3 ng/ul salmon testes DNA, 50 uM zinc acetate, 200 nM TF, 25 C, 1 h; high values mean tight binding). Details: protein: recombinant; tags: N-terminal polyhistidine and DsRed monomer fusion (pET32a); chain copies: 2; label: CyDye5-dUTP incorporated in the synthesized complementary strand; 3' TTTTT single-stranded linker to array surface; dsDNA, one strand shown.
T1 sequence: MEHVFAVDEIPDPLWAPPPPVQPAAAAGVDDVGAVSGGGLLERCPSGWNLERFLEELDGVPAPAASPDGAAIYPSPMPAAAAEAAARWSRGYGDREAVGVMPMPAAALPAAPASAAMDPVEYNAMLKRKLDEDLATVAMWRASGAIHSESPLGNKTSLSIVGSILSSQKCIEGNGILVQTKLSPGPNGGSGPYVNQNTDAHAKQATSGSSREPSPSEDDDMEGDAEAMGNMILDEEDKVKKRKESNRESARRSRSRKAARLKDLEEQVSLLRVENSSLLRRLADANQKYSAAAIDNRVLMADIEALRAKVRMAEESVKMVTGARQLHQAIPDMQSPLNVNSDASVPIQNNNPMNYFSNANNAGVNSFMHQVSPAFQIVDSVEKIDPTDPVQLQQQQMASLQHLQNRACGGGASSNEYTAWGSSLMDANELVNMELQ
Procedure, shortened: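 Transcription factors were each fused at the N-terminus to a polyhistidine tag plus DsRed and expressed in E. coli BL21-CodonPlus before Ni–NTA purification. Binding to a double-stranded custom Agilent array was carried out with 200 nM protein at 25 °C for 1 h in PBS, 2% BSA, salmon testes DNA and 50 µM zinc acetate. The binding signal is per-feature fluorescence intensity, in arbitrary units, on an Axon 4000B scanner.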

Point of comparison: “CAAATATATTATCAAAATATATTCAATGCTAAATTTAATGCGGAGTCACCTAGTGCAG”, binding signal 5300 fluorescence intensity (a.u.). Against it:
- TAATGAATTAGGGCATTGGATGTACCAACTTATGTTATATCGGAGTCACCTAGTGCAG — higher, 23300 fluorescence intensity (a.u.)
- TATATTCAATGCTATGTTTAATGAAACTAATTTGGATATTCGGAGTCACCTAGTGCAG — higher, 65100 fluorescence intensity (a.u.)
- CTATATTAATTAATGAATTAGCAATTGGATGTACCAATTTCGGAGTCACCTAGTGCAG — higher, 41000 fluorescence intensity (a.u.)
- GGATATGTATAACAATGTGGGTCAGCAATATTGAACTATGCGGAGTCACCTAGTGCAG — lower, 3650 fluorescence intensity (a.u.)
- CTCTCCTACAATAGGATGGACTATGTGACGTAGCACAATGCGGAGTCACCTAGTGCAG — higher, 7860 fluorescence intensity (a.u.)
- TTAGCAAGTGCCTATGTGAGGATATAGCAATATTTCAATGCGGAGTCACCTAGTGCAG — higher, 42200 fluorescence intensity (a.u.)
- TTAATAGTATAGTAAGCAATTGTTGTATGAATTGGCTATTCGGAGTCACCTAGTGCAG — higher, 27200 fluorescence intensity (a.u.)
- CCCGTGACGTGTCGGCATCGGAGGGCCCCTCGTCGGGGTCCGGAGTCACCTAGTGCAG — higher, 10200 fluorescence intensity (a.u.)
- GGTCCCGTCAGGGAAGGACCCCACGTCCTCGGTTCCATTCCGGAGTCACCTAGTGCAG — lower, 3910 fluorescence intensity (a.u.)
- GAGCAGTAATGCGTGTGCGGCGATTGGCACGTGCATGGTGCGGAGTCACCTAGTGCAG — lower, 3780 fluorescence intensity (a.u.)
- CTCCTTGGCCCGTTTGGTCTCTGTGTGGGTTGGTAAAGACCGGAGTCACCTAGTGCAG — lower, 3330 fluorescence intensity (a.u.)
- CCTCCGACATCTCCAGCCAATTCCAGCTCAGCTCTCGCCGCGGAGTCACCTAGTGCAG — lower, 4150 fluorescence intensity (a.u.)
- GCTTTACGTCTTGTGTGGAAGAAAGCGGAAAACTATCCAGCGGAGTCACCTAGTGCAG — lower, 3540 fluorescence intensity (a.u.)
- ATAATAGCACATGTGGATATCTGTAGAATTCATTTCGTGTCGGAGTCACCTAGTGCAG — lower, 3550 fluorescence intensity (a.u.)
- GACGTGATAAAGAAGTTCAGATTTAGAAATAAATTTGAAGCGGAGTCACCTAGTGCAG — lower, 3820 fluorescence intensity (a.u.)
- AGCAGCGGGCTACAGATTTATAGCCAGCTGTAGCACGGATCGGAGTCACCTAGTGCAG — higher, 33200 fluorescence intensity (a.u.)
- GAACGGGACCAGCTACTATAGTGAAATTTAGATTTCAAAGCGGAGTCACCTAGTGCAG — higher, 42200 fluorescence intensity (a.u.)
- GCGGCTTCTCGCCGGCGGCGACCACCACCCGTCACCCACCCGGAGTCACCTAGTGCAG — lower, 3380 fluorescence intensity (a.u.)
- ATCCATTGCTGCTTTCAGCTGAGTCACCAACTCCTATCCACGGAGTCACCTAGTGCAG — higher, 14100 fluorescence intensity (a.u.)
- GTTGCAGAGCAGCTCGCGCCGCGCGCGTACACTCGCTTTGCGGAGTCACCTAGTGCAG — higher, 6780 fluorescence intensity (a.u.)
- TTTGCCCATTTTATTCCCTTGCGTCATCCATTTACTGCTTCGGAGTCACCTAGTGCAG — higher, 13800 fluorescence intensity (a.u.)
- GGGCTTGCCCATTACGCGTTGCTATAGACGCCCTTTCATTCGGAGTCACCTAGTGCAG — higher, 41600 fluorescence intensity (a.u.)
- GTGGGCTTAGACGGCCCAGTCATGACCCTTTCATTTCGTGCGGAGTCACCTAGTGCAG — lower, 3440 fluorescence intensity (a.u.)
- GCGGTGGCGGTTGGGGTGGCGAGTGGGGAGGAGGAGGCGGCGGAGTCACCTAGTGCAG — higher, 5880 fluorescence intensity (a.u.)
- TAGCGCGGCTGCACAGTACAGTCCGACGTCACAGCTCACTCGGAGTCACCTAGTGCAG — higher, 49200 fluorescence intensity (a.u.)
- CGCCGGCACAGCGACATAGCTGACGTCGACGATGCTCACTCGGAGTCACCTAGTGCAG — higher, 5350 fluorescence intensity (a.u.)
- CCCAAAGCTGACGTACAGCACCGACCCGGTCGGCTGCTCGCGGAGTCACCTAGTGCAG — lower, 4200 fluorescence intensity (a.u.)
- ACCACATCCACTGCCGCGCCACGCCTCTCGGCCGCCACACCGGAGTCACCTAGTGCAG — lower, 3770 fluorescence intensity (a.u.)
- CAACCTTTATCTGAAGTGGCAGGCACGTGGATTAGCAATACGGAGTCACCTAGTGCAG — higher, 5790 fluorescence intensity (a.u.)
- GGTAATAGTGTCAACATATTGCATTAAGATGATTGCAGTGCGGAGTCACCTAGTGCAG — higher, 24300 fluorescence intensity (a.u.)
- CAAGATGGGTCGGGTTGGGTGGGGTTACTCGCACTAGCACCGGAGTCACCTAGTGCAG — lower, 3160 fluorescence intensity (a.u.)
- GCGGCTCGCCGTCATATGCGACGTGGCATGCACGACGCCGCGGAGTCACCTAGTGCAG — higher, 14300 fluorescence intensity (a.u.)
- GAATAGCTGCTTGTTAACTAGGGATTAGAGGTGGGGTTTTCGGAGTCACCTAGTGCAG — higher, 17400 fluorescence intensity (a.u.)
- CGCTGCTGAGTGCTGACTCCTTCGCCCTCCTCCTCACTTTCGGAGTCACCTAGTGCAG — higher, 7650 fluorescence intensity (a.u.)
- CTAGCTTTGAGGTGGAGGTGGTGGTGGAGGAGGAGGAGGACGGAGTCACCTAGTGCAG — lower, 3340 fluorescence intensity (a.u.)
- AGTGGCAGGGGTGTGGGGATTGCCGGCTTGCCGCGGAGGACGGAGTCACCTAGTGCAG — lower, 3530 fluorescence intensity (a.u.)
- TTTTCGCTGAGGTGGCAGGTTAACTTGTCTGCTTTCGGCCCGGAGTCACCTAGTGCAG — higher, 39300 fluorescence intensity (a.u.)
- GGCAGGACGGCAGGAGGCCTGTTCGCTTGAGGTGTCTAGCCGGAGTCACCTAGTGCAG — higher, 39800 fluorescence intensity (a.u.)
- GGGCTGGGGAAAATGATCGACTACTTTTAACCATTTCAGTCGGAGTCACCTAGTGCAG — lower, 3420 fluorescence intensity (a.u.)
- TACGTTGAATATTACCCTCTTGATGACTTGACTAATTTTACGGAGTCACCTAGTGCAG — lower, 3880 fluorescence intensity (a.u.)
- TTATATATCCCTGATAGCTGATTAGTTGGCACATCAGCATCGGAGTCACCTAGTGCAG — lower, 3210 fluorescence intensity (a.u.)
